High-throughput results deposited in PubChem by National Center for Advancing Translational Sciences (NCATS).
Shown is part of a subset that was picked to be rich in hits.
HT1080-NT tox – kills 2HG-producing HT-1080-NT fibrosarcoma cells. Potency, µM (doses to about 46.1 µM), without a hit: at the highest dose activity, negative = less viability, most hits filed as cytotoxic. AID 686970. HT-1080-NT fibrosarcoma viability, CellTiter-Glo ATP luminescence, 48 h. hit rate 1.6% among 360,000;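 also: NT is the 2HG producing partner of a matched IDH1 knockdown line; potency is read from the fitted curve at half-maximal effect; 0% = DMSO-treated cells and -100% = media-only wells without cells; nearly all actives have a fitted effect of over 55% in size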
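750 cells/well, RPMI + 5% FBS; 2 h settle, compound pin-transfer, 48 h at 37 degrees C. CellTiter-Glo 10 min RT, luminescence. Normalized to DMSO and media-only wells.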
DT40 TDP1 no CPT – qHTS for Inhibitors of human tyrosyl-DNA phosphodiesterase 1 (TDP1): qHTS in cells in absence of CPT; Potency, µM (highest dose often 46.2 µM), without a hit: top-dose activity change, negative = growth inhibition, hits mostly inhibitors; hit rate 15% among 420,000; AID 686978, 2013; DT40 Tdp1-/- hTDP1 cells, no CPT, ATP luminescence, 48 h; also: potency is read from the fitted curve at half-maximal effect; nearly all actives have a fitted effect of over 55% in size
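Chicken DT40 Tdp1-/- cells complemented with human TDP1, screened without camptothecin (DMSO vehicle only), 400 cells/well. Compounds pin-transferred, cells incubated at 37 °C for at least 48 hr. Growth read as ATP-dependent luminescence (CellTiter-Glo, 30 min at RT).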
DT40 TDP1 CPT – DT40-hTDP1 cell growth loss with CPT | chicken DT40 Tdp1-/-;hTDP1 cells + 20 nM CPT, ATP luminescence, 48 h | Potency, µM (series often up to 46.2 µM), for the others: at the top dose activity change, negative = growth inhibition, usual class: inhibitors | hit rate 12% among 420,000 | AID 686979; also: potency is read from the fitted curve at half-maximal effect; nearly all actives have a fitted effect of over 55% in size
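Chicken DT40 Tdp1-/- cells complemented with human TDP1, 400 cells/well, exposed to compounds plus 20 nM camptothecin for at least 48 h at 37 C; viability read as ATP content by CellTiter-Glo luminescence.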
HT1080 IDH1KD tx – toxicity to HT-1080 IDH1 knockdown cells (counter line); HT-1080 IDH1 knockdown viability, ATP luminescence, 48 h; AID 686971; Potency, µM (series often up to 46.1 µM), for the others: at the top dose activity, negative = toxicity, usual class: cytotoxic; hit rate 2% among 360,000;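 also: potency is read from the fitted curve at half-maximal effect; 0% = DMSO wells and -100% = cell-free medium wells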
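IDH1KD HT-1080 cells, 750/well, RPMI + 5% FBS; compound pinned after 2 h settling; 48 h, 37 °C; CellTiter-Glo luminescence; % activity normalised to DMSO and no-cell wells; curves fitted, classed by r2 and efficacy.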
ALOX12 inh – ALOX12 (human) lipoxygenase inhibition. purified 12hLO, xylenol orange hydroperoxide absorbance. Potency, µM (series often up to 108 µM), inactives show at the highest dose activity change, negative = inhibition, usual class: inhibitors. hit rate 1.1% among 580,000. AID 1671190; also: potency is read from the fitted curve at half-maximal effect
Target sequence (P18054 whole entry, looked up): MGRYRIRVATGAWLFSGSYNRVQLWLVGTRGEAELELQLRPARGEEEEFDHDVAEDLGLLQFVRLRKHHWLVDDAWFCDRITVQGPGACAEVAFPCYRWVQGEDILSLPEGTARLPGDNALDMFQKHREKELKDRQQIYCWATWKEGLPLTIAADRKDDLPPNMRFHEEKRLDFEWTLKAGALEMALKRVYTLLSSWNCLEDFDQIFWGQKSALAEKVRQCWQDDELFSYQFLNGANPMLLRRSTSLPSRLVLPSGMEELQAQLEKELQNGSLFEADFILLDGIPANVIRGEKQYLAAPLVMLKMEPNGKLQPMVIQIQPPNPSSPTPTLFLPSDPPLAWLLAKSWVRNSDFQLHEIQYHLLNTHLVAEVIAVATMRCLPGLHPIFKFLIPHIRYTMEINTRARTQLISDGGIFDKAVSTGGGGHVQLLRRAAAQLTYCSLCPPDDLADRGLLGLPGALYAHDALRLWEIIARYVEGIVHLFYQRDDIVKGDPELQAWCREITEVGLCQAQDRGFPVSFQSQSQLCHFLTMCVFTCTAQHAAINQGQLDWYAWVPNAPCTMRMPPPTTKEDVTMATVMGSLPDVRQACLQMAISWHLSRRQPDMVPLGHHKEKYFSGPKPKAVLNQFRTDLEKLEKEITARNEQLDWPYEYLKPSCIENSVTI
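Purified human 12hLO (150 nM final) in 25 mM Hepes, 0.01% Triton X-100, pH 7.0 was preincubated 15 min at room temperature with compound. Then 40 uM arachidonic acid was added, 30 min. Hydroperoxide was read by Fe-XO absorbance ratio 573/405 nm.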
IL-1B inflam inh – inflammasome signaling inhibition, IL-1 beta readout; hit rate 4.7% among 360,000; activity change, % at 57.5 µM; THP-1 LPS/ATP IL-1B secretion, AlphaLISA, 16 h; stronger effect = lower value; in the data active = activity change below about -50%; inconclusive = mostly about -30% to -49%
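Secreted IL-1B measured by AlphaLISA bead assay after 16 h compound exposure of THP-1 cells; compounds (final up to 57.5 uM) added 1 h before LPS (250 ng/mL) and ATP (1.25 mM) stimulation; lower signal means less secretion.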
* = called active by the depositor; ? = inconclusive; / = no result given; ! = not confirmed by another sample; [ ] = another dose, or the depositor's remark. Unless noted, calls follow the shape of the dose curve; as a rule, active = well fitted curve in the direction sought with a large enough effect; inconclusive = small, poorly fitted or top-dose-only effect, or another doubt; inactive = no such curve, though single readings can be large; an effect the other way counts as inactive or inconclusive. Unless noted, % is scaled to controls: 0 for no effect and ±100 for the full control effect.

SMILES | HT1080-NT tox | DT40 TDP1 no CPT | DT40 TDP1 CPT | HT1080 IDH1KD tx | ALOX12 inh | IL-1B inflam inh
C=CC(=O)Nc1cccc(Oc2ccnc(Nc3ccc(N4CCN(C)CC4)cc3)n2)c1 | -24% | 16µM* | ? | -19% | ? | -101*
COc1ccc(Br)cc1CNC(=O)Cn1ncn2nc(-c3cccs3)cc2c1=O | / | 13µM* | 12µM* | / | -21% | /
N#Cc1c(N)nc2c3c(sc(=N)c2c1N)NC(=O)CC3c1ccccc1 (configuration not stated) | ? | ? | 5% | ? | 0% | ?
CC(=O)N1CCc2nc3sc(C(=O)c4ccc(F)cc4)c(N)c3c(C(F)(F)F)c2C1 | / | 21µM* | ? | / | -5% | /
CCCN(C(=O)Cn1ncc2c(=O)oc3ccccc3c21)c1cccc(C)c1 | 4% | 21µM* | 23µM*! | 0% | -5% | 14
COc1cc(/C=N/O)cc(I)c1OC | / | / | / | / | -4% | /
COc1ccc(C(=O)Nc2ccc3ncccc3c2)cc1 | -15% | ? | 5.8µM* | -11% | 31% | -24
COc1ccc(S(=O)(=O)N2CCN(C(=O)c3ccccc3Cc3ccccc3)CC2)cc1OC | 11% | 23µM* | ? | 6% | 8% | 32
CC1CN(C(=S)NC(=O)c2ccc([N+](=O)[O-])cc2)CC(C)O1 (configuration not stated) | 6% | 1% | 6% | 7% | -11% | 25
CC(=O)c1cccc(OCC(O)CNCCc2ccc(Cl)cc2)c1 (configuration not stated) | -1% | -15% | ? | -23% | ? | ?
COc1ccc(N(CC(=O)NCc2ccc(Cl)cc2)S(=O)(=O)c2c(C)n[nH]c2C)cc1 | 0% | -16% | 2% | -8% | ? | -9
CC(O)C1CCC2C3CC[C@H]4CC(O)CCC4(C)C3CC3(OCCO3)C12C (some centres not stated) | -9% | 21µM* | -29% | -6%[9.24 µM] | -20% | 6
COC(=O)c1sc(N)c(C(=O)OC)c1Cn1ncc(Cl)c(Cl)c1=O | -17% | 15µM* | 23µM* | ? | 1% | -89*
COc1ccc2ccc3c(c2c1)N=C[C@]1(O3)N(C)c2ccccc2C1(C)C | ? | 10µM* | 18µM* | ? | ? | -26
COc1cc(OC)c(NC(=O)C2CCCN(c3ncnc4c3nc3n4CCCCC3)C2)cc1Cl (configuration not stated) | / | 15µM* | ? | / | -15% | /
FC(F)(F)c1cccc(N=c2cc(-c3ccccc3)oc3ccc(Cl)cc23)c1 | / | / | / | / | 5% | /
CS(=O)(=O)N1CCc2cc(C(=O)Nc3ccc(C(F)(F)F)cc3)ccc21 | / | 8.2µM* | 9.2µM* | / | -15% | /
Cc1nc(-c2ccccn2)sc1C(=O)Nc1ccc2c(c1)OCCCO2 | / | / | / | / | 13% | /
Cc1cccc(N2CCN(C(=O)c3noc(-c4ccc5c(c4)OCO5)n3)CC2)c1C | / | / | / | / | 18% | /
CC(C)C[C@@H](NC(=O)C1=C[C@@H](NC(=O)c2cnccn2)[C@@H](O)[C@H](O)C1)C(N)=O | / | / | / | / | -7%[176 µM] | /
O=C(Nc1cccc(-c2nc3ccccc3[nH]2)c1)c1ccco1 | 8% | ? | ? | 1% | -5% | 0
CCOc1cc(-c2cc(-c3ccc(C)o3)nc(N)c2C#N)ccc1O | ? | 16µM* | 16µM* | ? | ? | -17
c1cc2c(cc1-c1csc(NNC3=NCCCCC3)n1)OCCO2 | -27% | 4.6µM* | 3.3µM* | -14% | ? | -102*
CC(=O)c1cccc(NC(=O)C2CCCN2S(=O)(=O)c2ccccc2C(F)(F)F)c1 (configuration not stated) | -3% | -7% | -1% | -1% | 19% | 3
